Screens as filed in PubChem.
Giardia killer: Giardia lamblia killing | Giardia lamblia trophozoite viability | activity change, % at 7.66 µM, hits read low | actives 0.15% (n = 340,000) | AID 540267; in the data active means activity change below about -80%; inconclusive means between about -30% and that limit;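 further: parasites exposed to compound for two days anaerobically before the ATP read; on the % scale 0 is the no-effect control and ±100 the full control effect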
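Media and compound were dispensed first, then trophozoites at 100 cells/well; plates sat 48 hrs at 37 deg C without oxygen before ATP luminescence reagent was added and read after 15-30 min at room temperature.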
IL-1B inflam inh: inhibitors of inflammasome signaling (IL-1 beta secretion); THP-1 LPS/ATP IL-1B secretion, AlphaLISA, 16 h; hits give low values; activity change, % at 57.5 µM; actives 4.7% (n = 360,000); in the data active means activity change below about -50%; inconclusive means mostly about -30% to -49%; further: on the % scale 0 is the no-effect control and ±100 the full control effect
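Secreted IL-1B measured by AlphaLISA bead assay after 16 h compound exposure of THP-1 cells; compounds (final up to 57.5 uM) added 1 h before LPS (250 ng/mL) and ATP (1.25 mM) stimulation; lower signal means less secretion.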
HepG2 viability: HepG2 cytotoxicity, counter-screen for TGF-b inhibitors | HepG2 CAGA-GFP viability, ATP luminescence, 18 h | Potency, µM (titrated, usually from 46.1 µM), for the others: top-dose activity change, negative = cytotoxicity, hits mostly cytotoxic | actives 0.76% (n = 410,000); further: potency means the concentration at half of the fitted maximal effect
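HepG2 CAGA-GFP cells (1000/well, DMEM with 1% FBS) received compound, then TGF-beta at 500 pg/mL final, and were incubated 18 hours at 37 degrees C. Viability was read by CellTiter-Glo luminescence. Media-only wells were set as complete cell-killing and DMSO as no toxicity.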
HT1080 IDH1KD tx: toxicity to HT-1080 IDH1 knockdown cells (counter line) | HT-1080 IDH1 knockdown viability, ATP luminescence, 48 h | Potency, µM (series often up to 46.1 µM), without a hit: at the highest dose activity, negative = toxicity, most hits filed as cytotoxic | actives 2% (n = 360,000);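 further: potency means the concentration at half of the fitted maximal effect; 0% = DMSO wells and -100% = cell-free medium wells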
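Using the IDH1-knockdown HT-1080 line run in the same batch and compound series as the NT line, viability after 48 h at 37 °C was determined by CellTiter-Glo luminescence and expressed as % activity.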
TGFb inhibitor: TGF-b pathway inhibition; HepG2 CAGA-GFP TGF-b/SMAD3 reporter, GFP fluorescence, 18 h; TGF-beta stimulated, 500 pg/mL final; Potency, µM (highest dose often 46.1 µM), for the others: at the highest dose activity, negative = inhibition, usual class: inhibitors; actives 1.2% (n = 410,000); AID 588855; further: potency means the concentration at half of the fitted maximal effect; on the % scale 0 is the no-effect control and ±100 the full control effect; nearly all actives have a fitted effect of over 65% in size
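HEPG2 CAGA-GFP cells (1000/well, DMEM with 1% FBS) were pre-incubated 2 h at 37 degrees C, given compound by pin tool, then stimulated with TGF-beta at 500 pg/mL final for 18 h before per-cell GFP fluorescence imaging.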
HT1080-NT tox: kills 2HG-producing HT-1080-NT fibrosarcoma cells | Potency, µM (doses to about 46.1 µM), inactives show top-dose activity, negative = less viability, most hits filed as cytotoxic | HT-1080-NT fibrosarcoma viability, CellTiter-Glo ATP luminescence, 48 h | actives 1.6% (n = 360,000);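 further: NT is the 2HG producing partner of a matched IDH1 knockdown line; potency means the concentration at half of the fitted maximal effect; 0% = DMSO-treated cells and -100% = media-only wells without cells; nearly all actives have a fitted effect of over 55% in size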
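HT-1080-NT; 750 cells/well; 5% FBS RPMI; 48 h compound, 37 degrees C; CellTiter-Glo luminescence; curve fitting and curve-class assignment.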
* = called active by the depositor; ? = inconclusive; · = no result shown; [ ] = remark or other dose. Rows were chosen to be rich in hits. Some 6.5% of all compounds tested hit in one or more screens of this group. Unless noted, the call rests on the fitted dose curve; in most records, active means well fitted curve in the direction sought with a large enough effect; inconclusive means small, poorly fitted or top-dose-only effect, or another doubt; inactive means no such curve, though single readings can be large; an effect the other way counts as inactive or inconclusive.

SMILES	Giardia killer	IL-1B inflam inh	HepG2 viability	HT1080 IDH1KD tx	TGFb inhibitor	HT1080-NT tox
CCn1c([N+](=O)[O-])nc2c1c(=O)[nH]c(=O)n2C	-1	-99*	-126%	21µM*	10µM*	18µM*
CCCOc1ccc2c(c1)C(=NN=C(N)N)c1cc(OCCC)ccc1-2	-15	-97*	-104%	?	?	?
Cc1[nH]c2ccccc2c1C(=O)/C=C/c1ccccc1Cl	-26	-105*	-8%	-20%	4%	?
Cc1cccc(C(=O)NC(C)C(=O)NC(c2nc3ccccc3[nH]2)C(C)C)c1 (stereo unspecified)	5	12	-2%	-1%	3%	-2%
CCOC(=O)c1c(NC(=O)C2c3ccccc3Oc3ccccc32)sc(C(C)=O)c1C	5	?	-3%	4%[9.24 µM]	12%	-11%
CCS(=O)(=O)c1nnnn1-c1ccccc1S(C)(=O)=O	8	-97*	-2%	13µM*	11µM*	18µM*
O=C(CCCC(=O)N1CCN(c2ccccc2F)CC1)c1ccccc1	8	21	-17%	11%	-12%	5%
COc1ccccc1NCC(=O)N/N=C/c1c(O)ccc2ccccc12	?	171	-48%	10µM*	-1%	15µM*
CCOC(=O)c1c(N)sc(C(O)(C(F)(F)F)C(F)(F)F)c1-c1ccc(Cl)cc1	24	-6	-98%	?	?	?
O=S(=O)(/C=C/C=C/S(=O)(=O)c1ccccc1)c1ccccc1	12	-101*	-80%	1.3µM*	3.5µM*	?
CCOC(=O)C1(CC2CC2)CCN(Cc2cc(Cl)c(O)c(OC)c2)CC1	14	13	2%	0%	-1%	-2%
CCn1c(SCC(=O)OCc2ccccc2)nnc1-c1ccco1	2	-2	-31%	-5%	-14%	4%
CN(C)S(=O)(=O)c1ccc(-c2csc(N/N=C/c3ccco3)n2)cc1	11	-94*	-43%	-13%	?	-23%
COc1ccc(S(=O)(=O)N2CCC[C@H]2C(=O)N2CCC[C@H]2C(=O)N[C@H](C)c2ccccc2)cc1C	·	10	·	7%	·	12%
COc1ccc(-c2cc(C(=O)NCC(c3ccccc3)N(C)C)c3ccccc3n2)cc1OC (stereo unspecified)	-8	?	-28%	?	2%	?
O=C(Nc1nnc(C2CC2)s1)C1Cc2ccccc2CN1C(=O)c1ccco1 (stereo unspecified)	-14	47	-5%	6%	4%	4%
Cc1ccccc1-c1ccc2c(c1)O[C@@H](CN(C)C(=O)Nc1ccc(C(F)(F)F)cc1)[C@H](C)CN([C@@H](C)CO)S2(=O)=O	·	?	-43%	16µM*	?	16µM*
N#C/C(=N\Nc1cccc(Cl)c1)C(=O)c1ccccc1	-10	20	-32%	23µM*	?	?
N/C(=N\OC(=O)Nc1ccccc1)c1ncc([N+](=O)[O-])s1	?	-64*	8.9µM*	21µM*	11µM*	?
O=C(CCc1nc2ccccc2c(=O)[nH]1)N1CCN(C/C=C/c2ccccc2)CC1	-13	23	-39%	-18%	1%	-2%
Cc1ccc(S(=O)(=O)N2C[C@H]3N(C(=O)OC(C)C)N(C(=O)OC(C)C)C[C@H](OC(=O)Nc4cccs4)[C@@]3(O)C2)cc1	·	-80*	-38%	-2%	?	-13%
Cc1ccc(C)c(S(=O)(=O)N2CCN(Cc3ccc(O)c4ncccc34)CC2)c1	-12	103	5%	?	?	?
CCCCn1c(SCC(=O)Nc2cc(NC(=O)c3ccco3)ccc2C)nc2ccccc2c1=O	-9	18	-11%	11µM*	-3%	?
COCCn1c(C)cc(C(=O)CSc2nc(C)cc(C)c2C#N)c1C	-16	-52*	-17%	-13%	-37%	-13%
Cc1noc(C)c1COc1ccc(C(=O)NNC(=O)c2ccccc2)cc1	-20	20	-5%	15µM*	-8%	?
SMILES	Giardia killer	IL-1B inflam inh	HepG2 viability	HT1080 IDH1KD tx	TGFb inhibitor	HT1080-NT tox
Cc1cc(C)c(CN2CCN(C(=O)Cn3cnc(C(=O)Nc4ccc(C)c(C)c4)n3)CC2)c(C)c1	27	-7	-99%	-97%	16µM*	?
COCc1cc(=O)n2[nH]c(C)c(-c3ccc(Cl)cc3)c2n1	·	36	14µM*	?	-11%	-23%
c1ccc(Cn2c(CSc3nnnn3-c3ccccc3)nc3ccccc32)cc1	1	9	-1%	18%	-1%	-1%
COc1ccccc1C(=O)Nc1ccc(Cc2ccncc2)cc1	19	2	-17%	8%	?	10%
Cc1cccc(OCC(=O)Nc2ccc3c(c2)nc(CN2CCCCC2)n3C)c1	23	21	-19%	-3%	?	3%
O=C(NCCCN1CCOCC1)c1ccc(-n2nc(C(F)(F)F)cc2-c2cccs2)cc1	14	-87*	-33%	23µM*	-10%	?
CCOC(=O)N1CCC(N2Cc3cccc(C(=O)Nc4ccc(CC)cc4)c3C2=O)CC1	6	-70*	-24%	-15%	9%	-12%
Cc1cc(C)nc(Nc2n[nH]c(-c3ccccc3Br)n2)n1	3	35	-10%	12%	11%	26%
O=C(Nc1cccc(NC(=O)c2ccccc2Cl)c1)c1ccc(F)cc1	32	-12	3%	-2%	-1%	-1%
NC1=NC(c2ccc(Cl)cc2)C(C(=O)c2ccccc2)N1 (stereo unspecified)	-1	100	-7%	15µM*	?	18µM*
COc1cccc(COC(=O)c2ccc3c(=O)n4c(nc3c2)CCC4)c1OC	21	26	4%	-15%	16%	-1%
c1cc2c(cc1C1CCCCC1)c1c3n2CCN=C3CCC1	-7	?	-119%	?	?	21µM*
CN(C)CC1CC/C(=C\c2ccc(O)cc2)C1=O (stereo unspecified)	-14	-113*	-105%	5.2µM*	?	?
C[n+]1ccnc2ccccc21	·	·	-105%	·	5µM*	·
O=C(NCCCn1ccnc1)c1cccc(S(=O)(=O)Nc2ccc(F)cc2)c1	5	24	-20%	-11%	?	4%
Cc1ccc(S(=O)(=O)CCN2CCC(n3cccc3)CC2)cc1	2	-59*	17%	-4%	3%	-2%
Cc1cc(OCC(=O)Nc2ccc3oc(=O)ccc3c2)ccc1Cl	13	8	-5%	-17%	-2%	23%
